Measurements reported in PubChem BioAssay (NCATS).
Inconclusive results are not listed. Calls of active or inactive are those of the source. Unless noted, calls follow the shape of the full dose curve.

Columns and labels:
[1] = qHTS for Inhibitors of the Functional Ribonucleoprotein Complex (vRNP) of Lassa (LASV) Arenavirus: LASV Primary Screen - GLuc reporter signal (AID 1347082; calls by dose curve; tested in HEK293 reporter line; also: nearly all actives have a fitted effect of over 60% in size)
[2] = qHTS for Inhibitors of the Functional Ribonucleoprotein Complex (vRNP) of Lassa (LASV) Arenavirus: Viability assay - alamar blue signal for LASV Primary Screen (AID 1347083; calls by dose curve; tested in HEK293 reporter line; also: nearly all actives have a fitted effect of over 80% in size)
[3] = qHTS for Inhibitors of the Functional Ribonucleoprotein Complex (vRNP) of Lymphocytic Choriomeningitis Arenaviruses (LCMV): Viability assay - alamar blue signal for LCMV Primary Screen (AID 1347085; calls by dose curve; tested in HEK293 reporter line; also: nearly all actives have a fitted effect of over 80% in size)
[4] = biological target: Nucleoprotein (Lymphocytic choriomeningitis virus (strain Armstrong)) (UniProt P09992); assay: qHTS for Inhibitors of the Functional Ribonucleoprotein Complex (vRNP) of Lymphocytic Choriomeningitis Arenaviruses (LCMV): LCMV Primary Screen - GLuc reporter signal (AID 1347086); also: nearly all actives have a fitted effect of over 70% in size
% is scaled to controls: 0 for no effect and ±100 for the full control effect.
Also: series mostly up to about 57 µM.

Chain of Nucleoprotein (Lymphocytic choriomeningitis virus (strain Armstrong)) (P09992 whole entry, looked up): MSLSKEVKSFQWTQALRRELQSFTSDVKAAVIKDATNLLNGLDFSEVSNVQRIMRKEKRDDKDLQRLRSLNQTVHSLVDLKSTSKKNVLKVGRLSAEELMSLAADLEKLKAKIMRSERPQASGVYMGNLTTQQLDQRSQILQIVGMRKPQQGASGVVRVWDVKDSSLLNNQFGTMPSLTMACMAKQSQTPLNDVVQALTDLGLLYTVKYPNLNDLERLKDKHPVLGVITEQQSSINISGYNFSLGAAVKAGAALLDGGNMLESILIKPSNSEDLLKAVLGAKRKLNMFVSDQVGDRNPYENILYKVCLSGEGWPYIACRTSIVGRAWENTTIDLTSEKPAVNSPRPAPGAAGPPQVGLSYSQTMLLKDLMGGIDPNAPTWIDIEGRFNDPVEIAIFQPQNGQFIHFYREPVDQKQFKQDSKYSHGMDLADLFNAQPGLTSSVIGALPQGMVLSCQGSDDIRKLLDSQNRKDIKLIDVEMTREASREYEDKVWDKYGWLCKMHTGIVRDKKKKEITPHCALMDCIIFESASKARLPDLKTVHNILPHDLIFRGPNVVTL

Clc1ccccc1-c1nc(-c2ccncc2)no1
inactive: Potency [1] | Potency [2] | Potency [3] | Potency [4]

CCCCCN(CCCCC)C(=O)C(CCC(=O)O)NC(=O)c1ccc(Cl)c(Cl)c1 (stereo not given)
inactive: Potency [1] | Potency [2] | Potency [3] | Potency [4]

CN(C)C(=O)Oc1cccc([N+](C)(C)C)c1
inactive: Potency [1] | Potency [2] | Potency [3] | Potency [4]

OC(CN1CCC(Cc2ccc(F)cc2)CC1)c1ccc(Cl)cc1 (stereo not given)
inactive: Potency [1] | Potency [2] | Potency [3] | Potency [4]

COC(=O)C1=C(C)NC(COC(N)=O)=C(C(=O)OC(C)C)C1c1cccc(Cl)c1Cl (stereo not given)
inactive: Potency [1] | Potency [2] | Potency [3] | Potency [4]

OC[C@@H](O)[C@@H](O)[C@H](O)[C@H](O)CO
inactive: Potency [1] | Potency [2] | Potency [3] | Potency [4]

NNC(=O)CP(=O)(c1ccccc1)c1ccccc1
inactive: Potency [1] | Potency [2] | Potency [3] | Potency [4]

CC(C)(Oc1ccc(CCNC(=O)c2ccc(Cl)cc2)cc1)C(=O)O
inactive: Potency [1] | Potency [2] | Potency [3] | Potency [4]

CC(C)(C)c1nnc(NS(=O)(=O)c2ccc(N)cc2)s1
inactive: Potency [1] | Potency [2] | Potency [3] | Potency [4]

CC1CC(=O)NN=C1c1ccc(NCC(C)(C)NCC(O)COc2cc(Cl)ccc2C#N)cc1 (stereo not given)
inactive: Potency [1] | Potency [2] | Potency [3] | Potency [4]

CCCCCCCCNC(C)C(O)c1ccc(SC(C)C)cc1 (stereo not given)
inactive: Potency [1] | Potency [2] | Potency [3] | Potency [4]

C[C@]12CCC(=O)C=C1C=C[C@@H]1[C@@H]2CC[C@@]2(C)[C@H]1CC[C@@]21CCC(=O)O1
inactive: Potency [1] | Potency [2] | Potency [3] | Potency [4]

CCCCCCCCCCOCC(O)CN (stereo not given)
inactive: Potency [1] | Potency [2] | Potency [3] | Potency [4]

O=C(O)[C@H](O)[C@@H](O)[C@H](O[C@@H]1O[C@H](CO)[C@H](O)[C@H](O)[C@H]1O)[C@H](O)CO
inactive: Potency [1] | Potency [2] | Potency [3] | Potency [4]

CN1CCN(C2=Nc3cc(F)ccc3Cc3ccccc32)CC1
inactive: Potency [1] | Potency [2] | Potency [3] | Potency [4]

CCOC(=O)[C@H](CCc1ccccc1)N[C@@H](C)C(=O)N1C(=O)N(C)C[C@H]1C(=O)O
inactive: Potency [1] | Potency [2] | Potency [3] | Potency [4]

CN1CCCN=C1COC(=O)C(O)(c1ccccc1)C1CCCCC1 (stereo not given)
inactive: Potency [1] | Potency [2] | Potency [3] | Potency [4]

CCc1cccc2c(CCO)c[nH]c12
inactive: Potency [1] | Potency [2] | Potency [3] | Potency [4]

CC(=O)OCC(=O)NCCCOc1cccc(CN2CCCCC2)c1
inactive: Potency [1] | Potency [2] | Potency [3] | Potency [4]

Cc1cccc(OCC(O)CNC(C)(C)C)c1C (stereo not given)
inactive: Potency [1] | Potency [2] | Potency [3] | Potency [4]

NCCc1ccc(O)c(O)c1
inactive: Potency [1] | Potency [2] | Potency [3] | Potency [4]

CCn1c(=O)c2c(nc(C=Cc3ccc(OC)c(OC)c3)n2C)n(CC)c1=O
inactive: Potency [1] | Potency [2] | Potency [3] | Potency [4]

CCc1cc2cc(OC)c(OC)cc2c(Cc2ccccc2)n1
inactive: Potency [1] | Potency [2] | Potency [3] | Potency [4]

C(=C\c1ccccc1)/CN1CCN(C(c2ccccc2)c2ccccc2)CC1
inactive: Potency [1] | Potency [2] | Potency [3] | Potency [4]

Cc1cc(=O)oc2cc(O)ccc12
inactive: Potency [1] | Potency [2] | Potency [3] | Potency [4]

CC(=O)Oc1ccc(C2(c3ccc(OC(C)=O)cc3)C(=O)Nc3ccccc32)cc1
inactive: Potency [1] | Potency [2] | Potency [3] | Potency [4]

O=C(NCCCN1CCOCC1)c1ccc(Cl)cc1
inactive: Potency [1] | Potency [2] | Potency [3] | Potency [4]

O=C(CCN1CCN(CCO)CC1)N1c2ccccc2Sc2ccc(C(F)(F)F)cc21
inactive: Potency [1] | Potency [2] | Potency [3] | Potency [4]

Cc1ccc(C(=O)Oc2ccc(C(O)CNC(C)(C)C)cc2OC(=O)c2ccc(C)cc2)cc1 (stereo not given)
inactive: Potency [1] | Potency [2] | Potency [3] | Potency [4]

CC(C)NC(=O)c1ccc(C=O)cc1
inactive: Potency [1] | Potency [2] | Potency [3] | Potency [4]

CC(=O)N1C[C@H](O)C[C@H]1C(=O)O
inactive: Potency [1] | Potency [2] | Potency [3] | Potency [4]

CCCN(CCC)C(=O)C(CCC(=O)OCCCN1CCN(CCOC(=O)Cc2c(C)n(C(=O)c3ccc(Cl)cc3)c3ccc(OC)cc23)CC1)NC(=O)c1ccccc1 (stereo not given)
inactive: Potency [1] | Potency [2] | Potency [3] | Potency [4]

NC[C@H]1O[C@H](O[C@H]2[C@H](O)[C@@H](O[C@H]3O[C@H](CO)[C@@H](O)[C@H](N)[C@H]3O)[C@H](N)C[C@@H]2N)[C@H](N)[C@@H](O)[C@@H]1O
inactive: Potency [1] | Potency [2] | Potency [3] | Potency [4]

N[C@H](Cc1c[nH]c2ccccc12)C(=O)O
inactive: Potency [1] | Potency [2] | Potency [3] | Potency [4]

O=c1[nH]c(=O)c2ccccc2o1
inactive: Potency [1] | Potency [2] | Potency [3] | Potency [4]

Nc1ccncc1N
inactive: Potency [1] | Potency [2] | Potency [3] | Potency [4]

C/C(=N/NC(=O)c1ccncc1)C(=O)O
inactive: Potency [1] | Potency [2] | Potency [3] | Potency [4]

C#CC1(O)CC[C@H]2[C@@H]3CCC4=CCCC[C@@H]4[C@H]3CC[C@@]21C (stereo not given in full)
inactive: Potency [1] | Potency [2] | Potency [3] | Potency [4]

N[C@@H](CSSC[C@H](N)C(=O)O)C(=O)O
inactive: activity change, negative = inhibition [1] -0.506% [at 0.757 µM] | activity change, negative = reduced viability [2] 9.51% [at 0.757 µM] | activity change, negative = lower viability [3] 6.72% [at 0.757 µM] | activity change, negative = inhibition [4] 13.5% [at 0.757 µM]

C[C@H]1C[C@H]2[C@@H]3CCC4=CC(=O)C=C[C@]4(C)[C@H]3C(=O)C[C@]2(C)[C@@]1(O)C(=O)CO
inactive: Potency [1] | Potency [2] | Potency [3] | Potency [4]

Nc1ccc2c(c1)CN1C(=O)c3ccccc3C1=N2
inactive: Potency [1] | Potency [2] | Potency [3] | Potency [4]

CN(C)CCOC(c1ccccc1)c1ccc(Br)cc1 (stereo not given)
inactive: Potency [1] | Potency [2] | Potency [3] | Potency [4]

Nc1ccn([C@H]2CC[C@@H](CO)O2)c(=O)n1
inactive: Potency [1] | Potency [2] | Potency [3] | Potency [4]

Cc1ccc2c(Cl)cc(Cl)c(O)c2n1
inactive: Potency [1] | Potency [2] | Potency [3] | Potency [4]

CCCCN1CCCC[C@H]1C(=O)Nc1c(C)cccc1C
inactive: Potency [1] | Potency [2] | Potency [3] | Potency [4]

COc1cc([C@H]2Oc3cc([C@H]4Oc5cc(O)cc(O)c5C(=O)[C@@H]4O)ccc3O[C@@H]2CO)ccc1O
inactive: Potency [1] | Potency [2] | Potency [3] | Potency [4]

O=C(Nc1ccc([N+](=O)[O-])cc1)Nc1ccc([N+](=O)[O-])cc1
inactive: Potency [1] | Potency [2] | Potency [3] | Potency [4]

O=C(NCCc1c[nH]c2ccccc12)c1cccnc1
inactive: Potency [1] | Potency [2] | Potency [3] | Potency [4]

Cc1cccc(C)c1NC(=O)C(C)N (stereo not given)
inactive: Potency [1] | Potency [2] | Potency [3] | Potency [4]

NS(=O)(=O)c1cc(C(=O)O)c(NCc2ccco2)cc1Cl
inactive: Potency [1] | Potency [2] | Potency [3] | Potency [4]

Cc1cccc(N(C)C(=S)Oc2ccc3ccccc3c2)c1
inactive: Potency [1] | Potency [2] | Potency [3] | Potency [4]

CCOC(=O)c1c(N)sc2c1CCN(Cc1ccccc1)C2
inactive: Potency [1] | Potency [2] | Potency [3] | Potency [4]

CCCCCOc1ccccc1/C(=C\SC)n1ccnc1
inactive: Potency [1] | Potency [2] | Potency [3] | Potency [4]

Cc1ccc2c(c1)c1c3n2CCNC3CCC1 (stereo not given)
inactive: Potency [1] | Potency [2] | Potency [3] | Potency [4]

C=CCOc1ccccc1OCC(O)CNC(C)C (stereo not given)
inactive: Potency [1] | Potency [2] | Potency [3] | Potency [4]

O=C(Nc1ccc(C(=O)O)c(O)c1)c1ccccc1
inactive: Potency [1] | Potency [2] | Potency [3] | Potency [4]

CC(=O)Oc1ccc2c(c1)CC[C@@H]1[C@@H]2CC[C@]2(C)[C@@H](O)CC[C@@H]12
inactive: Potency [1] | Potency [2] | Potency [3] | Potency [4]

CC(=O)N(CC(O)CN(C(C)=O)c1c(I)c(C(=O)NCC(O)CO)c(I)c(C(=O)NCC(O)CO)c1I)c1c(I)c(C(=O)NCC(O)CO)c(I)c(C(=O)NCC(O)CO)c1I (stereo not given)
inactive: Potency [1] | Potency [2] | Potency [3] | Potency [4]

Oc1ccc(/C=C/c2cc(O)cc(O)c2)cc1
inactive: Potency [1] | Potency [2] | Potency [3] | Potency [4]

CC1=C(CC(=O)O)c2cc(F)ccc2/C1=C\c1ccc(S(C)=O)cc1 (stereo not given)
inactive: Potency [1] | Potency [2] | Potency [3] | Potency [4]
